Tau fil binding: binders of human tau filaments; P10636; recombinant tau filaments, thioflavin S fluorescence, 15 h; filaments grown with octadecylsulfate alongside compound; Potency, µM (titrated, usually from 57.1 µM), inactives show at the highest dose activity change, negative = inhibition; 71,000 tested, 2% active; AID 596;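 note: % is set by controls: 0 for no effect and ±100 for the full control effect; actives lower thioflavin S fluorescence by blocking filaments or displacing dye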
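His-tagged recombinant human tau (exons 2, 3 and 10 included), 1 uM, was induced to fibrillize by 30 uM sodium octadecylsulfate with compound present. After 15 h at 37 C, thioflavine S fluorescence (ex 450, em 510 nm) was read.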
15-hLO inh: 15-hLO (ALOX15) enzyme inhibition | P16050 | purified 15hLO-1, xylenol orange hydroperoxide absorbance | Potency, µM (doses to about 57.1 µM), for the others: at the top dose activity change, negative = inhibition, usual class: inhibitors | 74,000 tested, 1.4% active | AID 887; note: % is set by controls: 0 for no effect and ±100 for the full control effect; nearly all actives have a fitted effect of over 55% in size
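Readout: Fe(III)-xylenol orange absorbance, 573-to-405 nm ratio as reaction progress. Enzyme 40 nM purified human 15hLO-1, substrate 50 uM arachidonic acid, 6 min RT after 15 min compound preincubation; Hepes pH 7.5 buffer with Triton X-100.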
Casp7 inh: blocks human caspase-7 allosterically or competitively; recombinant caspase-7, Ac-DEVD-AFC fluorescence rate; Potency, µM (highest dose often 57.5 µM), for the others: top-dose activity change, negative = inhibition, hits mostly inhibitors; 75,000 tested, 0.02% active; AID 889; active = well fitted inhibition curve with a large enough effect in the main read-out, with a control signal flat, not every such curve was filed as active; inconclusive = small, poorly fitted or top-dose-only effect, or a change in a side signal; note: % of control where 0% means no effect
Casp1 inh: allosteric or competitive inhibitors of human caspase-1 | P29466 | Caspase-1 enzyme, Ac-WEHD-AFC fluorogenic rate | Potency, µM (titrated, usually from 57.5 µM), inactives show at the top dose activity change, negative = inhibition, actives largely listed as inhibitors | 75,000 tested, 0.03% active;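 note: plate controls were vehicle for no effect and no substrate for full effect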
DNA Pol III inh: inhibitors of bacterial DNA polymerase III holoenzyme. reconstituted DNA polymerase III holoenzyme replication, biochemical. Potency, µM (titrated, usually from 57.1 µM), inactives show at the top dose activity change, negative = inhibition. 71,000 tested, 0.25% active; note: % is set by controls: 0 for no effect and ±100 for the full control effect
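Reconstituted *E. coli* holoenzyme (0.35 nM Pol III, 1 nM beta, 154 nM SSB, 2 nM primase) was preincubated with compound for 15 min at RT. Synthesis on 1.4 nM ssM13Gori ran 35 min, then was stopped with PicoGreen/EDTA and read as dsDNA fluorescence.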
Numbers without * were called inactive; ! = repeats disagree; [ ] = remark or other dose. A selection: hits, their analogues and other compounds. The true share with any hit is near 3.2%. Unless noted, calls come from the whole dose curve; as a rule, active = well fitted curve in the direction sought with a large enough effect; inconclusive = small, poorly fitted or top-dose-only effect, or another doubt; inactive = no such curve, though single readings can be large; an effect the other way counts as inactive or inconclusive. Potency is the fitted concentration of half-maximal effect.

Screening CC(=O)Nc1ccc(N2CCN(Cc3ccccc3F)CC2)cc1 returned Tau fil binding 1%, 15-hLO inh 2%, Casp7 inh 7%, Casp1 inh 3% and DNA Pol III inh -1%.
Screening CC(=O)N1CCN(c2ccc(NCc3ccc4c(c3)OCO4)cc2)CC1 returned Tau fil binding inconclusive, 15-hLO inh inconclusive, Casp7 inh 0%, Casp1 inh 2% and DNA Pol III inh -5%.
`O=C(NC1CCS(=O)(=O)C1)OC1CCCCC1` (stereo unspecified) gave Tau fil binding -4%, 15-hLO inh 4%, Casp7 inh 3%, Casp1 inh 1% and DNA Pol III inh 0.5µM*.
`COc1ccc(N=c2oc3c(OC)cccc3cc2C(=O)NCc2ccco2)cc1OC` gave Tau fil binding 1.3µM*, 15-hLO inh -1%, Casp7 inh -1%, Casp1 inh -2% and DNA Pol III inh -4%.
`S=C(Nc1ccccn1)c1ccccn1` gave Tau fil binding 25µM*, 15-hLO inh -17%, Casp7 inh 2%, Casp1 inh -1% and DNA Pol III inh -4%.
For CC(C)c1ccccc1OCCCCCNCCO the results were Tau fil binding 13µM*, 15-hLO inh 2%, Casp7 inh -1%, Casp1 inh -1% and DNA Pol III inh -1%.
Cc1conc1NC(c1cccs1)c1ccc2cccnc2c1O (stereo unspecified) was read as Tau fil binding 13µM*, 15-hLO inh inconclusive, Casp7 inh -1%, Casp1 inh -1% and DNA Pol III inh 8%.
Screening O=C(Nc1ccc(-c2noc(COc3ccccc3Cl)n2)cc1)c1ccco1 returned Tau fil binding 3.2µM*, 15-hLO inh -4%, Casp7 inh -5%, Casp1 inh -4% and DNA Pol III inh 11%.
COc1cc2ccccc2cc1C(=O)Nc1ccc(N2CCN(C)CC2)cc1 was read as Tau fil binding 3.2µM*, 15-hLO inh 11%, Casp7 inh -1%, Casp1 inh -3% and DNA Pol III inh -6%.
For Cc1cc(C)nc(NC(=O)CSc2nn(C)c(=S)s2)n1 the results were Tau fil binding 9%, 15-hLO inh 4%, Casp7 inh -1%, Casp1 inh 0% and DNA Pol III inh 4%.
For CCOc1ccc2c(c1)c1nnc(SCC3CCCO3)nc1n2C (stereo unspecified) the results were Tau fil binding 32µM*, 15-hLO inh 1%, Casp7 inh 1%, Casp1 inh -3% and DNA Pol III inh -13%.
COC(=O)NC(c1cccc(C)c1)[C@]1(C(C)=O)CCOC1=O (stereo partly specified) was read as 15-hLO inh 12%[11.4 µM], Casp7 inh -2%[11.5 µM] and Casp1 inh 2%[11.5 µM].
Screening Cn1c(=O)oc2cc(S(=O)(=O)NCCC(=O)N3CC=C(c4ccccc4)CC3)ccc21 returned Tau fil binding -8%, 15-hLO inh -19%, Casp7 inh 1%, Casp1 inh -1% and DNA Pol III inh -7%.
Screening Nc1c(NCCN2CCOCC2)c2ccccc2oc1=O returned Tau fil binding -12%, 15-hLO inh 1.6µM*, Casp7 inh 0%, Casp1 inh 3% and DNA Pol III inh -3%.
COc1ccccc1NC(=O)C1(C)Cc2ccccc2C(=O)O1 (stereo unspecified) was read as Tau fil binding 2%, 15-hLO inh 12%, Casp7 inh 2%, Casp1 inh -5% and DNA Pol III inh -9%.
CCCCCCC(=O)O was read as Tau fil binding 0%, 15-hLO inh -2%, Casp7 inh 1%, Casp1 inh -3% and DNA Pol III inh 0%.
CCCCCCn1cnc2c(c1=O)c1nc3ccccc3nc1n2/N=C/c1ccco1 was read as Tau fil binding inconclusive, 15-hLO inh -2%, Casp7 inh -7%, Casp1 inh -6% and DNA Pol III inh 0%.
Screening COc1cc(OC)cc([C@H](CNc2ncnc3c2ncn3[C@@H]2O[C@@H](CO)[C@H](O)[C@@H]2O)c2ccccc2C)c1 returned Tau fil binding -2% and DNA Pol III inh 2%.
`CN(C)CCCNc1cc(O)c2c(c1O)C(=O)c1ccccc1C2=O` gave Tau fil binding 1µM*, 15-hLO inh 3%[11.4 µM], Casp7 inh -2%[11.5 µM], Casp1 inh -1%[11.5 µM] and DNA Pol III inh inconclusive.
C[N+](C)([O-])Cc1cc(-c2ccccc2)ccc1O was read as Tau fil binding 3%[11.4 µM], 15-hLO inh 13%[11.4 µM], Casp7 inh 0%[11.5 µM], Casp1 inh 0%[11.5 µM] and DNA Pol III inh -3%[11.4 µM].
Cc1ccc(OCC(=O)Nc2ccc(N3CCCC3)cc2)cc1C was read as Tau fil binding 1.6µM*, 15-hLO inh 5µM*, Casp7 inh -2%, Casp1 inh -2% and DNA Pol III inh -3%[11.4 µM].
`CN(CC(=O)O)S(=O)(=O)c1cccs1` gave Tau fil binding -13%, 15-hLO inh 6%, Casp7 inh -3%, Casp1 inh 0% and DNA Pol III inh -6%.
For CCOc1ccc(-c2nc(=S)[nH][nH]2)cc1 the results were Tau fil binding 13%, 15-hLO inh 25µM*, Casp7 inh 1%, Casp1 inh 0% and DNA Pol III inh 6%.
`O=C1C=C[C@@H](O)[C@H]2[C@@H]3C(=O)N(Cc4ccc5c(c4)OCO5)C(=O)[C@@H]3CC[C@H]12` gave 15-hLO inh 14%[11.4 µM], Casp7 inh 0%[11.5 µM] and Casp1 inh 1%[11.5 µM].
For Cc1ccccc1OCCCC(=O)Nc1ccc(N2CCOCC2)cc1 the results were Tau fil binding 3.2µM*, 15-hLO inh -25%[11.4 µM], Casp7 inh 1%, Casp1 inh -2% and DNA Pol III inh 3%[11.4 µM].
For COc1ccc2c(c1)c1nnc(SCC(=O)N3CCCCC3C)nc1n2C (stereo unspecified) the results were Tau fil binding -19%, 15-hLO inh 4%, Casp7 inh 1%, Casp1 inh -3% and DNA Pol III inh -4%.
For CCOC(=O)c1ccc(-n2c(=S)sc3c(=O)[nH]c(C)nc32)cc1 the results were Tau fil binding 8%, 15-hLO inh 10µM*, Casp7 inh 0%, Casp1 inh 0% and DNA Pol III inh -2%.
For Cc1ccc2cccc(S(=O)(=O)Nc3ccc4c(c3)OCO4)c2n1 the results were Tau fil binding 7.9µM*, 15-hLO inh -20%, Casp7 inh -12%, Casp1 inh -7% and DNA Pol III inh -12%.
Screening COc1cc2cc3c4c(cc(OC)c(OC)c4c2cc1OC)CCN3C returned Tau fil binding 4µM*, 15-hLO inh -12%[25.6 µM], Casp7 inh inconclusive and DNA Pol III inh -18%.
O=C(Nc1ccc(Nc2ccccc2)cc1)N1CCOCC1 was read as Tau fil binding 16µM*, 15-hLO inh 0%, Casp7 inh 0%, Casp1 inh -3% and DNA Pol III inh -6%.
For C[C@H]1/C=C\CC(=O)OC[C@H](C)C(=O)N2CCC[C@@H]2C(=O)OC1 the results were 15-hLO inh 0%[11.4 µM], Casp7 inh -6%[11.5 µM] and Casp1 inh -5%[11.5 µM].
`O=C(c1ccccc1)N1CCN(c2ccc(NCc3ccc4c(c3)OCO4)cc2)CC1` gave Tau fil binding 32µM*, 15-hLO inh 25µM*, Casp7 inh -3%, Casp1 inh 0% and DNA Pol III inh -8%.

Source: PubChem
